# Experimental data reported in PubChem BioAssay (EPA / NIEHS).
# The source made the active and inactive calls. The calls were made as follows: active = hit-call score of the fitted dose curve at least 0.9, where 1 is the maximum; inactive = score below 0.9.
# Read-out: UDP glucuronosyltransferase (UGT1A6), UGT1A6 (gene 54578)
# Experiment: LTEA_HepaRG_UGT1A6: Life Technologies and Expression Analysis (LTEA) Assay for UDP glucuronosyltransferase (UGT1A6) using HepaRG (AID 2283539)
# Settings: mRNA level, 48 h; actives raise or lower the signal
# Protocol: LTEA_HepaRG is a cell based, multiplexed-readout assay that uses HepaRG, a human liver cell line, with measurements taken at 48 hours after chemical dosing on a 96-well plate.LTEA_HepaRG_UGT1A6 is one of 102 assay component(s) measured in the LTEA HepaRG cell culture assay. It is a marker of NR mediated metabolism.Data from the assay component LTEA_HepaRG_UGT1A6 was analyzed into 1 endpoint. This assay endpoint, LTEA_HepaRG_UGT1A6, was analyzed with bidirectional fitting relative to DMSO as the negative control and baseline of activity. Using a type of inducible reporter, measures of mRNA induction for gain or loss-of-signal activity can be used to understand regulation of transcription factor activity. To generalize the intended target to other relatable targets, this assay endpoint is annotated to the transferase intended target family, where the subfamily is glucuronosyltransferase.
# A total of 1060 chemcials from the ToxCast library were tested in eight-point concentration-response experiments. Cell culture and cytotoxicity assays were conducted at Thermo Fisher Scientific's Custom Services facility (Madison, WI). A single lot of human HepaRG cells (Thermo Fisher Scientific, Frederick, MD) was used for the cell culture experiments. 96-well format collagen type I coated plates of human HepaRG cells were prepared using established methods. Briefly, cryopreserved HepaRG cells were thawed, plated at a density of approximately 100,000 cells/well in HepaRG Thaw, Plate, and General Purpose media (HPRG770, Thermo Fisher Scientific), and incubated for 48 hours. 0.5% DMSO was selected as vehicle control to balance the requisite need of DMSO in HepaRG cultures to maintain differentiation (for example, baseline metabolism, proportions of hepatocytes vs. cholangiocytes), while enabling further hepatic receptor pathway activation (for example, PXR and CAR) in response to chemical exposure. 48 hours after plating, the culture medium was replaced with HepaRG Serum-Free Incudtion Media. Cells were exposed to each test chemical in duplicate and maintained in CO2 incubators for another 48 hours. Chemical plates were thawed to room temperature and 200x concentrations of treatment groups were prepared. 8-point conentration-reponse curves were made with the highest exposure at 100 uM, followed by half-log dilutions, all in 0.5% DMSO. Each test plate contained variouse controls, induction positive controls (1mM phenobarbital), cytotoxicity positive controls ([…] aflatoxin B1), vehicle controls (0.5% DMSO), and total lysis controls (0.5% DMSO). Cell morphology images were taken using an Essen IncuCyte FLR automated microscope, with six 96-well plates imaged in about 24 minutes. Images were captured and exported and JPEG files. Spent culture media was transfered to black-well plates for the LDH assay, and remaining media was sorted at -80 C for later use. Cells were treated with RLT buffer and frozen until shipped for gene expression analysis. Total RNA was isolated from the cell suspension in 75 uL of Buffer RLT (Qiagen, Germantown, MD 20874) by Quintiles/Expression Analysis (Durham, NC) using a custom isolation procedure. Total RNA from each plate well was transferred to a preamplification plate. Fluidigm's 96.96 Dynamic ArrayTM (Fluidigm, Amsterdam, the Netherlands) technology was used for gene expression analyses by quantitative reverse transcription polymerase chain reaction (qRT-PCR, performed by Quintiles/Expression Analysis, Durham, NC)89. Standard TaqManTM Assays (Applied Biosystems/ThermoFisher Scientific, Foster City, CA) were used to assess the expression of 93 genes selected based on their selectivity and sensitivity to important hepatic receptors known to be modulated by environmental chemicals; importance in human hepatocyte functionality; and hepatotoxicity. […]
SMILES,outcome,AC50
Nc1ccc(Cc2ccc(N)cc2)cc1,inactive,–
ClCCOCCCl,inactive,–
CC(C)(C)OOC(=O)c1ccccc1,inactive,–
Cc1cc(N=Nc2ccccc2C)ccc1N,–,12.2 µM (active)
O=C(Nc1ccccc1)c1ccccc1I,inactive,–
ClC1=C(Cl)C2(Cl)C3C(Cl)C=CC3C1(Cl)C2(Cl)Cl (stereo not given),inactive,–
O=Cc1ccco1,inactive,–
N#CC(Br)Br,inactive,–
CCC12COCN1COC2,inactive,–
Oc1ccc2ccc3cccc4ccc1c2c34,inactive,–
CCCSC(=O)N(CCC)CCC,inactive,–
Cc1ccc(N)cc1,inactive,–
CCC[CH2][Sn]([Cl])([CH2]CCC)[CH2]CCC,–,12.6 µM (active)
CC(C)(C)OOC(C)(C)CCC(C)(C)OOC(C)(C)C,inactive,–
CCCCCCCCCCCCCN1CC(C)OC(C)C1 (stereo not given),inactive,–
Clc1ccccc1Cl,inactive,–
Nc1ccc(Oc2ccc(N)cc2)cc1,inactive,–
c1ccc(C2CO2)cc1 (stereo not given),inactive,–
CCCCOC(=O)c1ccccc1C(=O)OCc1ccccc1,inactive,–
ClC1=C(Cl)[C@]2(Cl)[C@H]3[C@H]([C@@H]4C=C[C@H]3C4)[C@@]1(Cl)C2(Cl)Cl,inactive,–

SMILES,outcome,AC50
c1ccc2c(c1)oc1ccccc12,inactive,–
CC(C)COC(=O)c1ccccc1C(=O)OCC(C)C,inactive,–
CN(C)c1ccc(C(=O)c2ccc(N(C)C)cc2)cc1,inactive,–
O=P(OCCCl)(OCCCl)OCCCl,inactive,–
Clc1ccc(C(c2ccc(Cl)cc2)C(Cl)(Cl)Cl)cc1,inactive,–
c1ccc(NNc2ccccc2)cc1,inactive,–
CN(C)C(=O)Nc1ccc(Cl)cc1,inactive,–
OCCCBr,inactive,–
CCNS(=O)(=O)C(F)(F)C(F)(F)C(F)(F)C(F)(F)C(F)(F)C(F)(F)C(F)(F)C(F)(F)F,inactive,–
Cc1ccc([N+](=O)[O-])cc1,inactive,–
Cc1cccc(N)c1N,inactive,–
O=[N+]([O-])C(Br)(CO)CO,inactive,–
CCOc1cccc(C2(N3CCN(c4ccccc4)CC3)CCC(C)CC2)c1 (stereo not given),inactive,–
CC(C)(C)C(O)(CCc1ccc(Cl)cc1)Cn1cncn1 (stereo not given),inactive,–
COP(=S)(OC)SCN1C(=O)c2ccccc2C1=O,inactive,–
[Cl-].[Cl-].[Hg+2],inactive,–
Nc1cc(Cl)cc(C(=O)O)c1Cl,inactive,–
Clc1ccc(Cl)c(Cl)c1,–,9.92 µM (active)
O=[N+]([O-])c1ccc(Oc2ccc(Cl)cc2Cl)cc1,inactive,–
CC(C)(O)c1cnn2c(-c3ccc(F)c(-c4c(F)cccc4C#N)c3)cnc2n1,inactive,–
